Test results taken from PubChem BioAssay (EPA / NIEHS).
Calls of active or inactive are those of the source. How the source made its calls: active means hit-call score of the fitted dose curve at least 0.9, where 1 is the maximum; inactive means score below 0.9.

Experiments:
[1] = ATG_GRE_CIS: Attagene CIS-FACTORIAL HepG2 Assay for human Glucocorticoid Response Elements (GRE) (AID 2282947); conditions: HepG2 GRE cis-reporter, Attagene multiplex mRNA; actives raise or lower the signal
Method in brief: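 Transiently transfected HepG2 cells carrying GRE cis-reporter units (endogenous TF activity) dosed 24 h; reporter mRNA quantified by RT-PCR, 6-FAM labelling, HpaI digestion and capillary electrophoresis. Bidirectional fit versus DMSO baseline.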

[2] = ATG_ISRE_CIS: Attagene CIS-FACTORIAL HepG2 Assay for human Interferon Regulatory Factor 1 (IRF1) binding to an Interferon-Stimulated Response Element (ISRE) (AID 2282948); conditions: HepG2 ISRE cis-reporter (Attagene), mRNA transcription readout; actives raise or lower the signal
Method in brief: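 Transiently transfected HepG2 cells carrying cis-element reporter units, dosed 24 hours. Reporter mRNA quantified by RT-PCR, fluorescent primer extension, HpaI digestion and capillary electrophoresis. Bidirectional fitting relative to DMSO.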

[3] = ATG_M_32_CIS: Attagene CIS-FACTORIAL HepG2 Assay for M32 Transcription Factor (Internal Marker) (AID 2282949); conditions: HepG2 Attagene cis-factorial M32 reporter, mRNA; actives raise or lower the signal;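 further: background control marker of the multiplexed CIS panel rather than a real target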
Method in brief: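 HepG2 cells transiently transfected with multiplexed cis-regulated reporter units, dosed 24 h. Reporter mRNA quantified by RT-PCR, 6-FAM labelling, HpaI digestion and capillary electrophoresis; bidirectional fit vs DMSO.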

[4] = ATG_M_06_CIS: Attagene CIS-FACTORIAL HepG2 Assay for M06 Transcription Factor (Internal Marker) (AID 2282950); conditions: HepG2 Attagene CIS-FACTORIAL M06 internal marker reporter; actives raise or lower the signal
Method in brief: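 Terse: HepG2, transient MRTU transfection (FuGene 6), 24 h dosing; total RNA, oligo(dT) RT, PCR, FAM label, HpaI cut, capillary electrophoresis; bidirectional fit vs DMSO baseline; background-control endpoint.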

[5] = target: Hepatocyte nuclear factor 6 (Homo sapiens) (UniProt Q9UBC0); assay: ATG_HNF6_CIS: Attagene CIS-FACTORIAL HepG2 Assay for human Hepatocyte Nuclear Factor 6 (HNF6) (AID 2282952); conditions: HepG2 Attagene cis-factorial HNF6 reporter transcription; actives raise or lower the signal
Method in brief: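 Reporter mRNA induction or loss in HepG2 after 24 h exposure; transient cis-MRTU transfection; fragments quantified by capillary electrophoresis; bidirectional analysis, DMSO as negative control.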

[6] = target: Heat shock factor protein 1 (Homo sapiens) (UniProt Q00613); assay: ATG_HSE_CIS: Attagene CIS-FACTORIAL HepG2 Assay for human Heat Shock Transcription Factor 1 (HSE) (AID 2282953); conditions: HepG2 HSE cis-reporter, Attagene RNA transcription; actives raise or lower the signal
Method in brief: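 Read-out: fluorescence of reporter-specific RT-PCR fragments separated by capillary electrophoresis. HepG2 carrying transfected cis-element reporter units; 24 h dosing; activity fitted in both directions relative to DMSO baseline.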

[7] = ATG_PBREM_CIS: Attagene CIS-FACTORIAL HepG2 Assay for human Phenobarbital-responsive Enhancer Module (PBREM) (AID 2282955); conditions: HepG2 PBREM cis-reporter, Attagene multiplexed transcription; actives raise or lower the signal
Method in brief: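 Endogenous transcription factor activity was read from reporter transcripts in transiently transfected human HepG2 liver cells after 24 h dosing. RT-PCR products were fluorescently labelled, HpaI-cut and sized by capillary electrophoresis; activity fitted bidirectionally against DMSO baseline.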

[8] = target: Paired box protein Pax-6 (Homo sapiens) (UniProt P26367); assay: ATG_Pax6_CIS: Attagene CIS-FACTORIAL HepG2 Assay for human Paired Box 6 (PAX6) (AID 2282956); conditions: HepG2 CIS-FACTORIAL PAX6 reporter transcription, RNA readout; actives raise or lower the signal
Method in brief: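 HepG2 cells transiently transfected with cis-promoter-driven multiplexed reporter units sensing endogenous transcription factor activity; 24 h chemical exposure. Reporter mRNA quantified by RT-PCR, 6-FAM labelling, HpaI digestion and capillary electrophoresis; bidirectional fit versus DMSO baseline.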

[9] = ATG_PXRE_CIS: Attagene CIS-FACTORIAL HepG2 Assay for human Pregnane X Receptor Element (PXRE) (AID 2282957); conditions: HepG2 Attagene CIS-FACTORIAL PXRE reporter, mRNA; actives raise or lower the signal
Method in brief: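 Transiently transfected HepG2 cells were dosed and incubated for 24 h. RNA was then isolated, DNase-treated, reverse-transcribed and reporter sequences amplified. Labeled, HpaI-digested fragments were quantified by capillary electrophoresis against DMSO.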

[10] = ATG_RORE_CIS: Attagene CIS-FACTORIAL HepG2 Assay for human RAR-related Orphan Receptor Element (RORE) (AID 2282959); conditions: HepG2 Attagene cis-factorial RORE reporter, mRNA; actives raise or lower the signal
Method in brief: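 RORE reporter transcripts reflecting endogenous factor activity were read after 24 h compound exposure of transfected HepG2 cells, using reverse transcription, PCR, fluorescent labelling and capillary electrophoresis sizing. Gain or loss fitted against DMSO.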

[11] = ATG_Sox_CIS: Attagene CIS-FACTORIAL HepG2 Assay for human SRY-box transcription factor (SOX) (AID 2282960); conditions: HepG2 Attagene cis-factorial SOX reporter, mRNA; actives raise or lower the signal
Method in brief: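 Reporter transcripts, measured by RT-PCR and capillary electrophoresis of labelled fragments, report endogenous SOX transcription factor activity. Transiently transfected human HepG2 cells receive chemical for 24 h; changes in either direction are fitted relative to DMSO.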

[12] = target: Transcription factor Sp1 (Homo sapiens) (UniProt P08047); assay: ATG_Sp1_CIS: Attagene CIS-FACTORIAL HepG2 Assay for human Specificity Protein 1 (Sp1) (AID 2282961); conditions: HepG2 Sp1 cis-reporter transcription, actives raise or lower the signal
Method in brief: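 Read-out is reporter transcript level, measured by RT-PCR and fluorescent capillary electrophoresis after 24 h chemical treatment. System: transiently transfected HepG2 cells reporting endogenous transcription factor activity; gain or loss fitted against DMSO baseline.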

[13] = ATG_SREBP_CIS: Attagene CIS-FACTORIAL HepG2 Assay for human Sterol Regulatory Element Binding (SREBP) (AID 2282962); conditions: HepG2 Attagene cis-factorial SREBP reporter, mRNA; actives raise or lower the signal
Method in brief: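 HepG2 cells transiently transfected with multiplexed cis-promoter reporter units sensing endogenous transcription factors; reporter mRNA measured 24 h after dosing by RT-PCR, 6-FAM labeling, HpaI digestion and capillary electrophoresis. Bidirectional fit versus DMSO.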

[14] = target: Signal transducer and activator of transcription 3 (Homo sapiens) (UniProt P40763); assay: ATG_STAT3_CIS: Attagene CIS-FACTORIAL HepG2 Assay for human Signal Transducer and Activator of Transcription 3 (STAT3) (AID 2282963); conditions: HepG2, Attagene cis-factorial STAT3 reporter transcription; actives raise or lower the signal
Method in brief: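 HepG2 cells transiently transfected with multiple cis-element-driven reporter units report endogenous transcription factor activity. After 24 h compound exposure, reporter mRNA is measured by RT-PCR, 6-FAM labelling, HpaI digestion and capillary electrophoresis. Fitted bidirectionally versus DMSO.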

[15] = ATG_TA_CIS: Attagene CIS-FACTORIAL HepG2 Assay for human TA Basal Promoter (AID 2282964); conditions: HepG2 Attagene CIS-factorial TA basal promoter reporter; actives raise or lower the signal
Method in brief: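 Transfected HepG2, 24 h compound exposure; RNA → RT-PCR → FAM primer extension → HpaI cut → CE fluorescence. Gain/loss-of-signal fitted against DMSO negative control. Background-control readout.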

[16] = ATG_TCF_b_cat_CIS: Attagene CIS-FACTORIAL HepG2 Assay for human T-Cell-Factor with beta-catenin (TCF/b-cat) (AID 2282965); conditions: HepG2 TCF/beta-catenin cis-reporter transcription, actives raise or lower the signal
Method in brief: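 HepG2, transient MRTU transfection, cis-element-driven reporters (endogenous TFs). 24 h compound exposure. Readout: reporter mRNA by RT-PCR + 6-FAM primer extension, HpaI digest, capillary electrophoresis. Gain/loss fit vs DMSO baseline.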

[17] = target: Hypoxia-inducible factor 1-alpha (Homo sapiens) (UniProt Q16665); assay: ATG_HIF1a_CIS: Attagene CIS-FACTORIAL HepG2 Assay for human Hypoxia Inducible Factor 1 (HIF1A) (AID 2282951); conditions: HepG2 Attagene cis-factorial HIF1a reporter transcription; actives raise or lower the signal
Method in brief: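 Activity is fitted in both directions relative to DMSO. Reporter transcripts are read by RT-PCR, fluorescent primer extension and capillary electrophoresis after 24 h chemical treatment. The cells are HepG2 carrying transiently transfected cis-element-driven reporter units responding to endogenous factors.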

[18] = ATG_PPRE_CIS: Attagene CIS-FACTORIAL HepG2 Assay for human Peroxisome Proliferator-activated Response Element (PPRE) (AID 2282958); conditions: HepG2 PPRE cis-element reporter, Attagene transcription factor profiling; actives raise or lower the signal
Method in brief: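 Endogenous PPRE-driven transcription is measured in HepG2 cells carrying transfected multi-reporter constructs. Reporter transcripts are quantified by RT-PCR, HpaI digestion and capillary electrophoresis 24 h after dosing. DMSO baseline, bidirectional fit.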

[19] = ATG_MRE_CIS: Attagene CIS-FACTORIAL HepG2 Assay for human Metal Responsive Element (MRE) (AID 2282954); conditions: HepG2 MRE cis-reporter transcription, Attagene multiplex; actives raise or lower the signal
Method in brief: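 HepG2 cells transiently transfected with cis-element-driven reporter units; mRNA measured 24 h after dosing. Reporter transcripts quantified by RT-PCR, FAM labelling, HpaI digestion and capillary electrophoresis; bidirectional fit versus DMSO.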

Chain of Transcription factor Sp1 (Homo sapiens) (P08047 whole entry, looked up): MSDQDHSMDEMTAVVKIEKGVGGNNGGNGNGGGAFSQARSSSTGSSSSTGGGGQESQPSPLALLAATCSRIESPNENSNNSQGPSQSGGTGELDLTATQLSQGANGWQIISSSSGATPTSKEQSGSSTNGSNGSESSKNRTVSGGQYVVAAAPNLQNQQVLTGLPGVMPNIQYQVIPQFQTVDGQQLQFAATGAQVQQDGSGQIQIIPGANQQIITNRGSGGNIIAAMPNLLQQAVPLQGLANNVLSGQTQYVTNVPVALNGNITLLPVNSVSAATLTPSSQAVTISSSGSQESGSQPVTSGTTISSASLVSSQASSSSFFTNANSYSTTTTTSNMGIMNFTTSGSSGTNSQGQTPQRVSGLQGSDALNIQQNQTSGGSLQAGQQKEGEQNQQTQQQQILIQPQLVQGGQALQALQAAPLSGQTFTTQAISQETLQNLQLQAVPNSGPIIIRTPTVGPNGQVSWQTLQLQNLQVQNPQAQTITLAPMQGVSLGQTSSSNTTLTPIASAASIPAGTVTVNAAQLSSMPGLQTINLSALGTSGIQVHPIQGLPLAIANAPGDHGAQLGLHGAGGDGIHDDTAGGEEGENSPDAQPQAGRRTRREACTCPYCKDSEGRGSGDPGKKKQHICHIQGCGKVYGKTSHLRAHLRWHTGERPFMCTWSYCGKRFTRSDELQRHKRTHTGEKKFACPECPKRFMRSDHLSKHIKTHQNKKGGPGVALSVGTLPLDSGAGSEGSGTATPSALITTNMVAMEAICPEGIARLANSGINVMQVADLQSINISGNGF
Chain of Paired box protein Pax-6 (Homo sapiens) (P26367 whole entry, looked up): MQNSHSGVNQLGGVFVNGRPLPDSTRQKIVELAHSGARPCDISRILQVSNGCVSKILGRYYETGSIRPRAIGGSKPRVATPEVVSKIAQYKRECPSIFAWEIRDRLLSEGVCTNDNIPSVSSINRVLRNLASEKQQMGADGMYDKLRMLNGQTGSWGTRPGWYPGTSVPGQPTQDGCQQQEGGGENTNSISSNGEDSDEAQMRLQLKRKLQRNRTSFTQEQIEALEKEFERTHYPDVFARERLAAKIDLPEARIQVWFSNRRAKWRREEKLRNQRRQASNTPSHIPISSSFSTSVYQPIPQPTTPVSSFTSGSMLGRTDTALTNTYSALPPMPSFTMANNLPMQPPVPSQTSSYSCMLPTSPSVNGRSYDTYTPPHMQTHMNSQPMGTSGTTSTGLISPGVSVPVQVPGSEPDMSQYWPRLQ
Chain of Hypoxia-inducible factor 1-alpha (Homo sapiens) (Q16665 whole entry, looked up): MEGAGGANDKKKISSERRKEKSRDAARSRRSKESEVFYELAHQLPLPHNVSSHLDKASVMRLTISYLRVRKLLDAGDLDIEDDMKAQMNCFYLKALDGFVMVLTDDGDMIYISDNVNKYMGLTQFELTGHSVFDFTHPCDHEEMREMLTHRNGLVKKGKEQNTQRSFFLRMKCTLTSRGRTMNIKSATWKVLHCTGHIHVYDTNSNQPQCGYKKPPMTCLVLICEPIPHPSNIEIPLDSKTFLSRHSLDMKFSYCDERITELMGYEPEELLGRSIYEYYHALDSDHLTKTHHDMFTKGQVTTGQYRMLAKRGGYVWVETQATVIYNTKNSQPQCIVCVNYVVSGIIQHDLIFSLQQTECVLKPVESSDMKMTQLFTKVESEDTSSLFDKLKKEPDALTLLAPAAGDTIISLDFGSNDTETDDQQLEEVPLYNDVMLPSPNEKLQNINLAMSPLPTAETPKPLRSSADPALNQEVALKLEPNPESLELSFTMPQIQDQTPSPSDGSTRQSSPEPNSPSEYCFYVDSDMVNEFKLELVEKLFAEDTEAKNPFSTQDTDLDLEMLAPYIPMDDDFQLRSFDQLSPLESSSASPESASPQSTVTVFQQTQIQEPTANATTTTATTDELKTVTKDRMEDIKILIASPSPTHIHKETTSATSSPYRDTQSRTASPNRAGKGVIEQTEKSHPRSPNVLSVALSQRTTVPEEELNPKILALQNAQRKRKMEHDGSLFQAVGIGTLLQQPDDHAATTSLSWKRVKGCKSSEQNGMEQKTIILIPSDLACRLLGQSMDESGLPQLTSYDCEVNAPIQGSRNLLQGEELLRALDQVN
Chain of Heat shock factor protein 1 (Homo sapiens) (Q00613 whole entry, looked up, the tested form may be a part): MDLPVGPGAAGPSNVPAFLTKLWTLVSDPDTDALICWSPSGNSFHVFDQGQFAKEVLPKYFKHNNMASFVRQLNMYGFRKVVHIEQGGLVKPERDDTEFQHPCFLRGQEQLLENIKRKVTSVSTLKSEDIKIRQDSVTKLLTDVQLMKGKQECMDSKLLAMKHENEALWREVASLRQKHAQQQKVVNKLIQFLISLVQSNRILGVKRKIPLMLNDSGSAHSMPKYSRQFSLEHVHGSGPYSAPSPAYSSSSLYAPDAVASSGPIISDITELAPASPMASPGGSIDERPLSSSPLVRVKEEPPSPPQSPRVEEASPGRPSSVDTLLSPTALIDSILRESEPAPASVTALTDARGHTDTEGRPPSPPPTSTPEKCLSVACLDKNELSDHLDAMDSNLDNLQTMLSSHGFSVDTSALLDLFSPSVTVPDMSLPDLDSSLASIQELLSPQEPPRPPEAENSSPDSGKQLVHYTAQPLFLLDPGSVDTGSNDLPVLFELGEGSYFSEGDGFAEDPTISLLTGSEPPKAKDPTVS
Chain of Signal transducer and activator of transcription 3 (Homo sapiens) (P40763 whole entry, looked up): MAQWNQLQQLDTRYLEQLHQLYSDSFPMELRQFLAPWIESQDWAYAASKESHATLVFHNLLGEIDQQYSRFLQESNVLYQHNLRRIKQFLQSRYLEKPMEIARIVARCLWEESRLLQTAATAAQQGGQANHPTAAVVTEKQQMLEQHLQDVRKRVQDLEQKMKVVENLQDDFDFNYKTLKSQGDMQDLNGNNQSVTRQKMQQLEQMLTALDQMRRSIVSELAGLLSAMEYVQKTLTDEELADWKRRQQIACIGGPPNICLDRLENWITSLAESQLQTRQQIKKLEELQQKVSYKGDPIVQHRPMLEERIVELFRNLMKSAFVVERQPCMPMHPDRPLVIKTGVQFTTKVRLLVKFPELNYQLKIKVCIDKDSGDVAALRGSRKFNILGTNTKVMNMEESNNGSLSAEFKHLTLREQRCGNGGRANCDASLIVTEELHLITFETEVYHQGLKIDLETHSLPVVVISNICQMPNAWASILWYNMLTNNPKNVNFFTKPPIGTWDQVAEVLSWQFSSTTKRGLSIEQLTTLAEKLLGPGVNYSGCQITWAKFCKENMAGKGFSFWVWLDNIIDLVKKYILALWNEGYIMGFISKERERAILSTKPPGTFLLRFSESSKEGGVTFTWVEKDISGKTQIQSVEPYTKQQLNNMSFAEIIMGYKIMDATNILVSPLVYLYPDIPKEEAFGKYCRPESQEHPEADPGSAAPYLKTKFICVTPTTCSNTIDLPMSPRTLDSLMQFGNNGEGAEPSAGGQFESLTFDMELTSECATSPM
Chain of Hepatocyte nuclear factor 6 (Homo sapiens) (Q9UBC0 whole entry, looked up, the tested form may be a part): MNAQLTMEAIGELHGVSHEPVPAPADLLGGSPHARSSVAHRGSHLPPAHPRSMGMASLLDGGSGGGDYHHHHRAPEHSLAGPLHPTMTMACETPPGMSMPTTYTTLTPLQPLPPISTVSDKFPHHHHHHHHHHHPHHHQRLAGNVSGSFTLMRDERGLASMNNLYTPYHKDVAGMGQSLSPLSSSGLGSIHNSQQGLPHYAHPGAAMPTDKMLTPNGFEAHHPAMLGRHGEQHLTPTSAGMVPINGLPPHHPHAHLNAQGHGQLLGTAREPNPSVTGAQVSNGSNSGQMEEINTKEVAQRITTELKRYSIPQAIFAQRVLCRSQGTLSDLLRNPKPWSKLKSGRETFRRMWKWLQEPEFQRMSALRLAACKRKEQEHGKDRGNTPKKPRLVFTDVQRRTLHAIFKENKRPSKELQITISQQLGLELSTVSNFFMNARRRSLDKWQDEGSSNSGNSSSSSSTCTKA

## C[C@]12C=CC(=O)C=C1CC[C@@H]1[C@@H]2[C@@H](O)C[C@@]2(C)[C@H]1CC[C@]2(O)C(=O)CO
[1]
  AC50: 0.394 µM (active)
[2]
  outcome: inactive
[3]
  outcome: inactive
[4]
  outcome: inactive
[5]
  outcome: inactive
[6]
  outcome: inactive
[7]
  outcome: inactive
[8]
  outcome: inactive
[9]
  AC50: 100 µM (active)
[10]
  outcome: inactive
[11]
  outcome: inactive
[12]
  outcome: inactive
[13]
  outcome: inactive
[14]
  outcome: inactive
[15]
  outcome: inactive
[16]
  outcome: inactive

## CCOC(=O)CC(C(C)=O)C(C)=O
[1]
  outcome: inactive
[2]
  outcome: inactive
[3]
  outcome: inactive
[4]
  outcome: inactive
[17]
  outcome: inactive
[7]
  outcome: inactive
[8]
  outcome: inactive
[9]
  outcome: inactive
[18]
  outcome: inactive
[10]
  outcome: inactive
[11]
  outcome: inactive
[12]
  outcome: inactive
[13]
  outcome: inactive
[14]
  outcome: inactive
[15]
  outcome: inactive
[16]
  outcome: inactive

## NC(=O)OCC(COC(N)=O)c1ccccc1
[1]
  outcome: inactive
[2]
  outcome: inactive
[3]
  outcome: inactive
[4]
  outcome: inactive
[5]
  outcome: inactive
[6]
  outcome: inactive
[19]
  outcome: inactive
[7]
  outcome: inactive
[8]
  outcome: inactive
[10]
  outcome: inactive
[11]
  outcome: inactive
[13]
  outcome: inactive
[14]
  outcome: inactive
[15]
  outcome: inactive
[16]
  outcome: inactive

## [Cl][In]([Cl])[Cl]
[1]
  outcome: inactive
[2]
  outcome: inactive
[3]
  outcome: inactive
[4]
  outcome: inactive
[17]
  outcome: inactive
[5]
  outcome: inactive
[19]
  outcome: inactive
[7]
  outcome: inactive
[8]
  outcome: inactive
[9]
  outcome: inactive
[10]
  outcome: inactive
[12]
  outcome: inactive
[13]
  outcome: inactive
[14]
  outcome: inactive
[15]
  outcome: inactive
[16]
  outcome: inactive

## O=c1c2ccccc2nnn1CCl
[1]
  outcome: inactive
[2]
  outcome: inactive
[3]
  outcome: inactive
[4]
  outcome: inactive
[5]
  outcome: inactive
[6]
  outcome: inactive
[19]
  outcome: inactive
[7]
  outcome: inactive
[8]
  outcome: inactive
[18]
  outcome: inactive
[10]
  outcome: inactive
[11]
  outcome: inactive
[12]
  outcome: inactive
[13]
  outcome: inactive
[14]
  outcome: inactive
[15]
  outcome: inactive
[16]
  outcome: inactive

## CCCCCC/C=C/C=O
[1]
  outcome: inactive
[2]
  outcome: inactive
[3]
  outcome: inactive
[4]
  outcome: inactive
[17]
  outcome: inactive
[5]
  outcome: inactive
[19]
  outcome: inactive
[7]
  outcome: inactive
[8]
  outcome: inactive
[9]
  AC50: 37.8 µM (active)
[18]
  AC50: 15 µM (active)
[10]
  outcome: inactive
[12]
  outcome: inactive
[13]
  outcome: inactive
[14]
  outcome: inactive
[15]
  outcome: inactive
[16]
  outcome: inactive

## ON(Cc1ccccc1)Cc1ccccc1
[1]
  outcome: inactive
[2]
  outcome: inactive
[3]
  outcome: inactive
[4]
  outcome: inactive
[5]
  outcome: inactive
[19]
  outcome: inactive
[7]
  outcome: inactive
[8]
  outcome: inactive
[9]
  AC50: 41.6 µM (active)
[18]
  outcome: inactive
[11]
  outcome: inactive
[12]
  outcome: inactive
[13]
  outcome: inactive
[14]
  outcome: inactive
[15]
  outcome: inactive
[16]
  outcome: inactive

## SCCc1cnccn1
[1]
  outcome: inactive
[2]
  AC50: 43.3 µM (active)
[3]
  outcome: inactive
[4]
  outcome: inactive
[5]
  outcome: inactive
[6]
  outcome: inactive
[7]
  outcome: inactive
[8]
  outcome: inactive
[9]
  AC50: 78.1 µM (active)
[10]
  outcome: inactive
[11]
  outcome: inactive
[13]
  outcome: inactive
[14]
  outcome: inactive
[15]
  outcome: inactive
[16]
  outcome: inactive
